Our source for the binding signal values is article PMC4053984, “DNA binding specificities of the long zinc-finger recombination protein PRDM9”.

In the assay the target is PRDM9Cst (Mus musculus (CAST/EiJ)). As to the kind of experiment: competition EMSA; competition against biotin-labeled 75-bp Hlx1 B6 oligo; 10 mM Tris pH 7.5, 50 mM KCl, 1 mM DTT, 50 ng/ul poly(dI/dC), 0.05% NP-40, crude E. coli extract 3 ul in 20 ul; 1 h with unlabeled competitor, then 4 h with biotin-labeled 75-bp Hlx1; temperature not stated; high values mean tight binding. The settings on record: tags: N-terminal His tag (pBAD/HisB); dsDNA, one strand shown.
Chain of PRDM9Cst (Mus musculus (CAST/EiJ)) (chain, as listed by the source): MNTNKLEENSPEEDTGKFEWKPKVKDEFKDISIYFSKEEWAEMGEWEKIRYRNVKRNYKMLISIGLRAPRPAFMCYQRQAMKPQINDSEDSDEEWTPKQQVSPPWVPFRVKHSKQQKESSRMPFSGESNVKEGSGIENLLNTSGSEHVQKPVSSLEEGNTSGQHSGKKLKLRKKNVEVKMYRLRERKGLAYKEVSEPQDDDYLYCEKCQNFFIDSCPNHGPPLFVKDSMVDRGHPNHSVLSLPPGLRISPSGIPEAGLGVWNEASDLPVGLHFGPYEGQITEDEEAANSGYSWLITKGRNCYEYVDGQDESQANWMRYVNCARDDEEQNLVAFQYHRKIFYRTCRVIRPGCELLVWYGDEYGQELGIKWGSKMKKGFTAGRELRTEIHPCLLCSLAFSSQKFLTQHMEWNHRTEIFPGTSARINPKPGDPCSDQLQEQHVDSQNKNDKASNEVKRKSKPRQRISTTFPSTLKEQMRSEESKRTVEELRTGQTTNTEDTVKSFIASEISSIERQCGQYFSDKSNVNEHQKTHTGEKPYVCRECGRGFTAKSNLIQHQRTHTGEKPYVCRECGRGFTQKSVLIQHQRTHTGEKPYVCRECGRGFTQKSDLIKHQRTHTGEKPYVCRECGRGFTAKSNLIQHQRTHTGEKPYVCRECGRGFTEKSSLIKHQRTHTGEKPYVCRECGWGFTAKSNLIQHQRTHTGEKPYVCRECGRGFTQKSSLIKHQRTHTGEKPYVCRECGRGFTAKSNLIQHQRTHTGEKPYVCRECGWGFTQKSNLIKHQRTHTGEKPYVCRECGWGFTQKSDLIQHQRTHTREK
As for ATAGTGTGCAGACTTGGACCATGCCCTTTCTTT, the binding signal was 0.07 Bmut (0 = wild type, -1 = scrambled).
Take ACAGTGTGCAGACTTGGACCCTGCCCTTTCTTT: the binding signal is -0.1 Bmut (0 = wild type, -1 = scrambled).
On to ATAGTGTGCAGACTTGGAGCCTGCCCTTTCTTT, for which the binding signal is -0.5 Bmut (0 = wild type, -1 = scrambled).
Under ATCGTGTGCAGACTTGGACCCTGCCCTTTCTTT stands -0.1 Bmut (0 = wild type, -1 = scrambled).
As for ATAGTGTGCAGACTTGGACCCTGCCCTTGCTTT, the figure is -0 Bmut (0 = wild type, -1 = scrambled); as for ATGGTGTGCAGACTTGGACCCTGCCCTTTCTTT, 0 Bmut (0 = wild type, -1 = scrambled); as for ATAGTGTGGAGACTTGGACCCTGCCCTTTCTTT, 0.1 Bmut (0 = wild type, -1 = scrambled).
As for ATAGTGTGCAGACTTGGCCCCTGCCCTTTCTTT, the binding signal is -0.9 Bmut (0 = wild type, -1 = scrambled).
As for ATAGTGTGCAGACTTGGAACCTGCCCTTTCTTT, the binding signal is -0.1 Bmut (0 = wild type, -1 = scrambled).
Regarding ATAGAGTGCAGACTTGGACCCTGCCCTTTCTTT, the binding signal is 0 Bmut (0 = wild type, -1 = scrambled).
As to ATAGTGTGCAGACTTGGACCCTGCCCTTTTTTT, the binding signal was 0.11 Bmut (0 = wild type, -1 = scrambled).
On to ATAGTGCGCAGACTTGGACCCTGCCCTTTCTTT, for which the binding signal was -0.2 Bmut (0 = wild type, -1 = scrambled).
In the case of ATAGTGTGTAGACTTGGACCCTGCCCTTTCTTT, the binding signal was 0 Bmut (0 = wild type, -1 = scrambled).
As for ATAGTGTGCAGACTTGGACCCTGCCCTTTCTAT, the binding signal is 0.15 Bmut (0 = wild type, -1 = scrambled).
With ATAGTGGGCAGACTTGGACCCTGCCCTTTCTTT, the binding signal is -0.7 Bmut (0 = wild type, -1 = scrambled).
Regarding ATAGTGTGCAGACTTGGACCCTGCCCTTTCTTG, the binding signal is 0.09 Bmut (0 = wild type, -1 = scrambled).
On to ATAGTGTGCAGACTTGGACCCTGCCCTTTCCTT, for which the binding signal was 0.12 Bmut (0 = wild type, -1 = scrambled).
ATAGTGTGCACACTTGGACCCTGCCCTTTCTTT: the binding signal was -0.2 Bmut (0 = wild type, -1 = scrambled).
Turning to ATAGTGTACAGACTTGGACCCTGCCCTTTCTTT, the binding signal is 0.1 Bmut (0 = wild type, -1 = scrambled).
For the sequence AAAGTGTGCAGACTTGGACCCTGCCCTTTCTTT, the binding signal is 0 Bmut (0 = wild type, -1 = scrambled).
On to ATACTGTGCAGACTTGGACCCTGCCCTTTCTTT, for which the binding signal is -0.1 Bmut (0 = wild type, -1 = scrambled).
Regarding ATAGTGTGCTGACTTGGACCCTGCCCTTTCTTT, the binding signal was -0.4 Bmut (0 = wild type, -1 = scrambled).
As for ATAGTGTGCAGACTTGGACCCTGCCCTTACTTT, the figure is -0.1 Bmut (0 = wild type, -1 = scrambled); as for ATAGTGTGCAGACTTGGACCCTGCCCTTTCTTC, 0.14 Bmut (0 = wild type, -1 = scrambled); as for ATAGTGTGCAGACTTGGACCCTGCCCTTTCGTT, 0.12 Bmut (0 = wild type, -1 = scrambled).
With ATAGTGTGCAGACTTGGACCTTGCCCTTTCTTT, the binding signal is 0.06 Bmut (0 = wild type, -1 = scrambled).
Under ATAGTGTGCAGACTTGGACCCTGACCTTTCTTT stands -0.3 Bmut (0 = wild type, -1 = scrambled).
As for ATAGTGTGCAGACTTGGACCCTGCACTTTCTTT, the figure is -0.1 Bmut (0 = wild type, -1 = scrambled).
Under ATAGTGTGAAGACTTGGACCCTGCCCTTTCTTT stands -0.1 Bmut (0 = wild type, -1 = scrambled); under ATAGTGTCCAGACTTGGACCCTGCCCTTTCTTT, -0.1 Bmut (0 = wild type, -1 = scrambled); under ATAGTGTGCAGAATTGGACCCTGCCCTTTCTTT, -0.1 Bmut (0 = wild type, -1 = scrambled).
